The full data set covers some 7,900 targets. This sample favours those with a hit. About 0.6% of all pairs of compound and target were hits.
Columns and labels:
Assay in all cases: log2 fold change, soluble protein after heating vs DMSO (PISA); higher = thermal stabilisation; K562 cells, 10 uM, 30 min; active = over 0.2 and 3.5 SD of the protein, either way, in both replicates (recomputed)
[1] = compound: CC1=C(C=C(C=C1)NC(=O)C2=CC(=CC=C2)C(C)(C)C#N)NC3=CC4=C(C=C3)N=CN(C4=O)C
Procedure, shortened: (§1)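 Soluble protein was quantified by TMTpro 16plex LC-MS/MS after channel sums were equalised. It was obtained as the supernatant after 21,000xg for 90 min from pooled aliquots of K562 cells (2×10^6 cells/mL, 10 μM compound, 30 min) heated for 3 min across 48°C-58°C and extracted in PBS with 0.5% NP-40 at 4°C. Thermal stability values are relative to control samples and come from duplicates. They are given as log2 fold changes.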

[2] = compound: CC1=C(C=C(C=C1)NC(=O)C2=CC(=CC=C2)N(C)C)NC(=O)C3=CC=C(C=C3)O
Procedure, shortened: as §1

[3] = compound: CC1=CC=C(C=C1)SC2=C3C=C(SC3=CN=C2)C(=O)N
Procedure, shortened: as §1

[4] = compound: CC1=NC(=CC=C1)C2=C(N=C(N2)C(C)(C)C)C3=CC4=NC=CN=C4C=C3
Procedure, shortened: as §1

Nexturastat A = compound: CCCCN(Cc1ccc(C(=O)NO)cc1)C(=O)Nc1ccccc1 [Nexturastat A]
Procedure, shortened: as §1

vemurafenib = compound: CCCS(=O)(=O)Nc1ccc(F)c(C(=O)c2c[nH]c3ncc(-c4ccc(Cl)cc4)cc23)c1F [vemurafenib]
Procedure, shortened: as §1

[5] = compound: CCCS(=O)(=O)Nc1ccc(F)c(C(=O)c2c[nH]c3ncc(Cl)cc23)c1F
Procedure, shortened: as §1

[6] = compound: CCCc1cc(C)[nH]c(=O)c1CNC(=O)c1cc(-c2ccnc(N3CCN(C)CC3)c2)cc2c1cnn2C(C)C
Procedure, shortened: as §1

givinostat = compound: CCN(CC)Cc1ccc2cc(COC(=O)Nc3ccc(C(=O)NO)cc3)ccc2c1 [givinostat]
Procedure, shortened: as §1

barasertib = compound: CCN(CCCOc1ccc2c(Nc3cc(CC(=O)Nc4cccc(F)c4)[nH]n3)ncnc2c1)CCOP(=O)(O)O [barasertib]
Procedure, shortened: as §1

Measured: log2 fold change

PRMT3 (UniProt O60678)
inactive: [1] 0.016 | [2] -0.025 | [3] 0.044 | [4] 0.076 | Nexturastat A -0.026 | vemurafenib 0.056 | [5] 0.055 | [6] 0 | givinostat -0.013 | barasertib 0.035

PPP1R12A (UniProt O14974)
inactive: [1] -0.012 | [2] -0.036 | [3] 0.046 | [4] 0.045 | Nexturastat A 0.001 | vemurafenib 0.015 | [5] 0.073 | [6] -0.032 | givinostat 0.048 | barasertib 0.066

PARP1 (UniProt P09874)
active: [6] 0.555
inactive: [1] 0.116 | [2] -0.149 | [3] 0.071 | [4] 0.107 | Nexturastat A -0.13 | vemurafenib 0.112 | [5] 0.145 | givinostat 0.045 | barasertib 0.122

PCBP2 isoform 3 (UniProt Q15366)
inactive: [1] 0.054 | [2] -0.024 | [3] 0.065 | [4] 0.149 | Nexturastat A -0.006 | vemurafenib 0.056 | [5] 0.129 | [6] -0.004 | givinostat 0.031 | barasertib 0.013

PRKCA (UniProt P17252)
inactive: [1] -0.014 | [2] -0.068 | [3] -0.016 | [4] 0.007 | Nexturastat A 0.023 | vemurafenib -0.015 | [5] 0.012 | [6] -0.021 | givinostat -0.02 | barasertib 0.025

PIP4P1 isoform 2 (UniProt Q86T03)
Sequence of UniProt Q86T03 (Q86T03 whole entry, looked up): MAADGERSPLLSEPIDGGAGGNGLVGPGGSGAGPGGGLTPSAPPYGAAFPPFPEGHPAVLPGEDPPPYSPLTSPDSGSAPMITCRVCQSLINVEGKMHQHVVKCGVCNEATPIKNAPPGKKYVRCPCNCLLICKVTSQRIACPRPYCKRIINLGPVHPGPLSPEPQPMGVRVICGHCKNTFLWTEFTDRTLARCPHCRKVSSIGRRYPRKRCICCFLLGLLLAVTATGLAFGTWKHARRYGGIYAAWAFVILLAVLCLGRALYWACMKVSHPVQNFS
inactive: [1] -0.018 | [2] -0.001 | [3] -0.019 | [4] 0.039 | Nexturastat A 0.035 | vemurafenib -0.198 | [5] -0.063 | [6] -0.002 | givinostat -0.037 | barasertib 0.001

PTMA (UniProt P06454)
Sequence of UniProt P06454 (P06454 whole entry, looked up): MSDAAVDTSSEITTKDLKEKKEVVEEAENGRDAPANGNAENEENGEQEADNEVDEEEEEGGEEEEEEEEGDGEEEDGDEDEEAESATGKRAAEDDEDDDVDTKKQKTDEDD
inactive: [1] 0.133 | [2] -0.041 | [3] 0.053 | [4] 0.213 | Nexturastat A -0.077 | vemurafenib 0.05 | [5] -0.044 | [6] -0.008 | givinostat -0.022 | barasertib -0.013

PXK (UniProt Q7Z7A4)
Sequence of UniProt Q7Z7A4 (Q7Z7A4 whole entry, looked up): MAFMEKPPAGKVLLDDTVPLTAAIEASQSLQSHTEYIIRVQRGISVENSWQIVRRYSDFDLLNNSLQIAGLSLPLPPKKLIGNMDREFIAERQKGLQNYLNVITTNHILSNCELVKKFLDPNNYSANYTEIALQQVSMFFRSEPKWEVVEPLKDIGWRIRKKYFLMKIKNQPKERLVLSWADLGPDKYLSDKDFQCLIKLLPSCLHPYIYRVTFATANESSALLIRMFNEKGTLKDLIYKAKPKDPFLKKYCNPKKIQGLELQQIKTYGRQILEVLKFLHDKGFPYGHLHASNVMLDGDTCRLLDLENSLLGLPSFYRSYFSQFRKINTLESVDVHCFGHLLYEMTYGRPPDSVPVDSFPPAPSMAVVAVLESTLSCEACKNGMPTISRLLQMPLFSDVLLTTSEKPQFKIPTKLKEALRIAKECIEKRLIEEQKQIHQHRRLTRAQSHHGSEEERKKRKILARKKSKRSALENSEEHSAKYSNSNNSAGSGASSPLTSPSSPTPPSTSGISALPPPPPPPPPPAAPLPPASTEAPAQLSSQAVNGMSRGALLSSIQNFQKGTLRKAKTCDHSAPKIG
inactive: [1] 0.017 | [2] -0.059 | [3] -0.041 | [4] 0.011 | Nexturastat A -0.018 | vemurafenib 0.017 | [5] 0.071 | [6] -0.046 | givinostat 0.022 | barasertib 0.002

PYGL (UniProt P06737)
inactive: [1] -0.105 | [2] 0.011 | [3] 0.011 | [4] 0.006 | Nexturastat A -0.018 | vemurafenib -0.009 | [5] 0.003 | [6] -0.015 | givinostat 0.012 | barasertib -0.01

POTEI (UniProt P0CG38)
inactive: [1] 0.056 | [2] -0.035 | [3] -0.012 | [4] 0.052 | Nexturastat A -0.071 | vemurafenib 0.08 | [5] 0.014 | [6] -0.072 | givinostat -0.018 | barasertib 0

PIGT (UniProt Q969N2)
inactive: [1] -0.001 | [2] -0.005 | [3] 0.02 | [4] -0.016 | Nexturastat A 0.031 | vemurafenib -0.008 | [5] 0.009 | [6] 0.027 | givinostat -0.033 | barasertib 0.004

PML (UniProt P29590)
inactive: [1] -0.024 | [2] -0.001 | [3] -0.009 | [4] -0.02 | Nexturastat A -0.002 | vemurafenib -0.044 | [5] 0.018 | [6] -0.007 | givinostat -0.014 | barasertib 0.01

PCTP (UniProt Q9UKL6)
Sequence of UniProt Q9UKL6 (Q9UKL6 whole entry, looked up): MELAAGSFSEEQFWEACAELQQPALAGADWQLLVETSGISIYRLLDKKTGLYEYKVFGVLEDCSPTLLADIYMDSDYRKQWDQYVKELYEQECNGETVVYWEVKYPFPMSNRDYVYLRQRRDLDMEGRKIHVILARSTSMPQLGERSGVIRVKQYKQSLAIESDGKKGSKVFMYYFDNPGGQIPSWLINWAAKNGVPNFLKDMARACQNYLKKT
inactive: [1] -0.007 | [2] 0.004 | [3] 0.052 | [4] 0.039 | Nexturastat A -0.003 | vemurafenib 0.005 | [5] 0.066 | [6] 0.026 | givinostat -0.035 | barasertib 0.013

POLR2I (UniProt P36954)
inactive: [1] -0.063 | [2] -0.011 | [3] -0.015 | [4] 0.001 | Nexturastat A 0.055 | vemurafenib -0.086 | [5] -0.081 | [6] -0.057 | givinostat -0.151 | barasertib 0.085

PRKCD (UniProt Q05655)
inactive: [1] -0.015 | [2] -0.025 | [3] -0.012 | [4] -0.016 | Nexturastat A -0.032 | vemurafenib 0.015 | [5] 0.013 | [6] -0.045 | givinostat -0.021 | barasertib 0.023

PTDSS1 (UniProt P48651)
inactive: [1] 0.005 | [2] -0.006 | [3] 0.08 | [4] -0.01 | Nexturastat A 0.192 | vemurafenib -0.055 | [5] 0.019 | [6] -0.007 | givinostat 0.072 | barasertib 0.03

PRCP (UniProt P42785)
Sequence of UniProt P42785 (P42785 whole entry, looked up): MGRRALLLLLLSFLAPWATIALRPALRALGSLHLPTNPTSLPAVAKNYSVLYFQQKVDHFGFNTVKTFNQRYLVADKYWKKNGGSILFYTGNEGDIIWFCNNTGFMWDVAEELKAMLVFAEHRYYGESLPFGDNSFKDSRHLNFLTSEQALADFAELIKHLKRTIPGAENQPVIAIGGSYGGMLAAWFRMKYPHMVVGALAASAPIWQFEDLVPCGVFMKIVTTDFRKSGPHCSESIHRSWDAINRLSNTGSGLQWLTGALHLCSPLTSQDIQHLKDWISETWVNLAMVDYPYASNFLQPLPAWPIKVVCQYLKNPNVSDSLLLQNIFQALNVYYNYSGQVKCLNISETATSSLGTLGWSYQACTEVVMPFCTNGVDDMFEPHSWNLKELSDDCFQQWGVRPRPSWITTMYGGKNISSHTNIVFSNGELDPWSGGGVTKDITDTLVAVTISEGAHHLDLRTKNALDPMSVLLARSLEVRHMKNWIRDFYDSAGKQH
inactive: [1] 0 | [2] 0.061 | [3] 0.022 | [4] -0.002 | Nexturastat A 0.072 | vemurafenib 0.008 | [5] 0.01 | [6] -0.082 | givinostat 0.035 | barasertib -0.008

PDS5B (UniProt Q9NTI5)
inactive: [1] -0.088 | [2] 0.086 | [3] 0.176 | [4] 0.109 | Nexturastat A -0.011 | vemurafenib -0.032 | [5] 0.32 | [6] -0.058 | givinostat 0.135 | barasertib 0.047

PRKCG (UniProt P05129)
inactive: [1] 0.085 | [2] -0.117 | [3] -0.058 | [4] 0.021 | Nexturastat A -0.08 | vemurafenib -0.041 | [5] 0.034 | [6] 0.019 | givinostat -0.316 | barasertib -0.094

PI4K2A (UniProt Q9BTU6)
inactive: [1] -0.037 | [2] -0.02 | [3] 0.004 | [4] 0.023 | Nexturastat A -0.005 | vemurafenib 0.023 | [5] 0.015 | [6] -0.036 | givinostat -0.008 | barasertib -0.011

PIP4K2B (UniProt P78356)
Sequence of UniProt P78356 (P78356 whole entry, looked up): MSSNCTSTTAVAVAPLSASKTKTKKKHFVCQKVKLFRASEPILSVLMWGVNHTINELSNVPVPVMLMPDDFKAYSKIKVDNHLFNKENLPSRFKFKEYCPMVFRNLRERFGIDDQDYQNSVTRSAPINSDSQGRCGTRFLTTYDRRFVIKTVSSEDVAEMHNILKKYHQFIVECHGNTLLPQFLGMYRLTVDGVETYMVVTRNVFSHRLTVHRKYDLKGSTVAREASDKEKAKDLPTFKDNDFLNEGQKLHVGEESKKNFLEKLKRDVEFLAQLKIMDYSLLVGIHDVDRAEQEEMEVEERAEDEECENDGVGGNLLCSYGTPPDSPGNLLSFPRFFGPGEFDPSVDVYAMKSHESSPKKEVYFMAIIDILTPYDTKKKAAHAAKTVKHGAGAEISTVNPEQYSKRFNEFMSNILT
inactive: [1] -0.055 | [2] -0.048 | [3] 0.033 | [4] 0.026 | Nexturastat A -0.088 | vemurafenib 0.045 | [5] 0.02 | [6] 0.039 | givinostat -0.076 | barasertib 0.004

PHKG2 (UniProt P15735)
inactive: [1] 0.012 | [2] -0.007 | [3] -0.083 | [4] -0.031 | Nexturastat A 0.002 | vemurafenib -0.003 | [5] -0.004 | [6] 0 | givinostat 0.01 | barasertib -0.079

PLCG1 isoform 2 (UniProt P19174)
Sequence of UniProt P19174 (P19174 whole entry, looked up): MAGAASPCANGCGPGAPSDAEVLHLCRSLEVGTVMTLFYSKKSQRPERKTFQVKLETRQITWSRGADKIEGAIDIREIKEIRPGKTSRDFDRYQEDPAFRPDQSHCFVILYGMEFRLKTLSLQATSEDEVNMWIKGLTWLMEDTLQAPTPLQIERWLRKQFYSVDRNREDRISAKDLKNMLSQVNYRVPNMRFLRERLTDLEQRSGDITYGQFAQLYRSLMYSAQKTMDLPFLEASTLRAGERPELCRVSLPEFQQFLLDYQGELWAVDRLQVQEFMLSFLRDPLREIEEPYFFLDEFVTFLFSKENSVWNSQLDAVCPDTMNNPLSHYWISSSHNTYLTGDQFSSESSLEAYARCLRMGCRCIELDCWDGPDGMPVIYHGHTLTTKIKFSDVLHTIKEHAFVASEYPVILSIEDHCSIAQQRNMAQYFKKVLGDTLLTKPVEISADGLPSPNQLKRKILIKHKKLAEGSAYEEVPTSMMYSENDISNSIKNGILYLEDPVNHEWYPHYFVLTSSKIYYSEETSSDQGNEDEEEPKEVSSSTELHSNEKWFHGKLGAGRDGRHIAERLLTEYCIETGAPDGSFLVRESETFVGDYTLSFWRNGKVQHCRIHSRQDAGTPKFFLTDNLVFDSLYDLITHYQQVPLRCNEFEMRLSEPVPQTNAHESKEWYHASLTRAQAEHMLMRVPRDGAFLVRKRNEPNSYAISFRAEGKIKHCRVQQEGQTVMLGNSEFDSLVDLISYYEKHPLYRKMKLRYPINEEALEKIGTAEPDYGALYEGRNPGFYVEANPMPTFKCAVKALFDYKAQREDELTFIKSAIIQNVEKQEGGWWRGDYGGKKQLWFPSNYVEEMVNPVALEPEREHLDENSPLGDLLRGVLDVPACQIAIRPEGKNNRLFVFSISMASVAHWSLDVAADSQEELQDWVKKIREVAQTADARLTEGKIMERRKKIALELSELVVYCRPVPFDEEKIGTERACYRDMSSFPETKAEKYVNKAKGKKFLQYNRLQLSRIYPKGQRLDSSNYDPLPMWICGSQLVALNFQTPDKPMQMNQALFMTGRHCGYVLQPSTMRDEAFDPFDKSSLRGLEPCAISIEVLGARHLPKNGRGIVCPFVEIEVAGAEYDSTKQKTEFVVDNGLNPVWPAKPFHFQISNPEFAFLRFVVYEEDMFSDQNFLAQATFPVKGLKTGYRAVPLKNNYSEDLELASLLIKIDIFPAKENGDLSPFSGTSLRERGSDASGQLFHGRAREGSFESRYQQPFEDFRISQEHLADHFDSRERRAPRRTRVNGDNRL
inactive: [1] 0.045 | [2] -0.011 | [3] 0.039 | [4] -0.012 | Nexturastat A 0.019 | vemurafenib 0.003 | [5] 0.079 | [6] -0.019 | givinostat -0.013 | barasertib 0.031

POLR2C (UniProt P19387)
inactive: [1] -0.097 | [2] -0.058 | [3] 0.038 | [4] -0.011 | Nexturastat A 0.126 | vemurafenib 0.021 | [5] 0.066 | [6] -0.005 | givinostat 0.042 | barasertib 0.022

PIR (UniProt O00625)
inactive: [1] -0.063 | [3] 0.002 | [4] -0.035 | Nexturastat A -0.053 | vemurafenib 0.03 | [5] 0.122 | [6] 0.085 | givinostat -0.146 | barasertib 0.007
active: [2] 0.325

PPT1 (UniProt P50897)
inactive: [1] -0.017 | [2] 0.009 | [3] 0.046 | [4] 0.013 | Nexturastat A -0.081 | vemurafenib 0 | [5] -0.003 | [6] -0.107 | givinostat -0.022 | barasertib -0.017

PBX2 (UniProt P40425)
inactive: [1] 0.049 | [2] 0.001 | [3] 0.089 | [4] 0.165 | Nexturastat A 0.072 | vemurafenib 0.099 | [5] 0.136 | [6] 0.026 | givinostat 0.138 | barasertib 0.03

PSMD11 (UniProt O00231)
inactive: [1] 0.048 | [2] -0.005 | [3] 0.017 | [4] -0.006 | Nexturastat A 0.124 | vemurafenib -0.031 | [5] 0.058 | [6] 0.047 | givinostat -0.027 | barasertib -0.056

PARN (UniProt O95453)
Sequence of UniProt O95453 (O95453 whole entry, looked up): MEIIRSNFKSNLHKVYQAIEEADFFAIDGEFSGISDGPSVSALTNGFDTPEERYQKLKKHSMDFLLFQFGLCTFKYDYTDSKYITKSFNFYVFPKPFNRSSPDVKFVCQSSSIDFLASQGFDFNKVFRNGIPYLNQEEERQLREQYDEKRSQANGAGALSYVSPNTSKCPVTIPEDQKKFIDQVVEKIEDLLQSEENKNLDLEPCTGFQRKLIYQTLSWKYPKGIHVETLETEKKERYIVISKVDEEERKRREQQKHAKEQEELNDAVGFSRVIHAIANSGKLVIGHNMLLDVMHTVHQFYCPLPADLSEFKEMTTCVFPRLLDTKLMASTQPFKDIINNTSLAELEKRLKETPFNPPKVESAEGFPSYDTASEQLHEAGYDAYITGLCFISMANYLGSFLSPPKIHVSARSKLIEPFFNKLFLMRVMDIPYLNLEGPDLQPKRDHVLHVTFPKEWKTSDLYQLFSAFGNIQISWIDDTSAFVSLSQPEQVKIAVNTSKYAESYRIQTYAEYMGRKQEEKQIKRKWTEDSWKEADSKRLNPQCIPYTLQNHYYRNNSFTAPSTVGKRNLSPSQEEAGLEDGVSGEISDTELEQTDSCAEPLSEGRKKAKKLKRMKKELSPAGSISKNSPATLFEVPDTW
inactive: [1] -0.038 | [2] -0.004 | [3] 0.004 | [4] 0.013 | Nexturastat A -0.069 | vemurafenib 0 | [5] 0.043 | [6] -0.058 | givinostat 0.059 | barasertib 0.057

PSMD2 (UniProt Q13200)
Sequence of UniProt Q13200 (Q13200 whole entry, looked up): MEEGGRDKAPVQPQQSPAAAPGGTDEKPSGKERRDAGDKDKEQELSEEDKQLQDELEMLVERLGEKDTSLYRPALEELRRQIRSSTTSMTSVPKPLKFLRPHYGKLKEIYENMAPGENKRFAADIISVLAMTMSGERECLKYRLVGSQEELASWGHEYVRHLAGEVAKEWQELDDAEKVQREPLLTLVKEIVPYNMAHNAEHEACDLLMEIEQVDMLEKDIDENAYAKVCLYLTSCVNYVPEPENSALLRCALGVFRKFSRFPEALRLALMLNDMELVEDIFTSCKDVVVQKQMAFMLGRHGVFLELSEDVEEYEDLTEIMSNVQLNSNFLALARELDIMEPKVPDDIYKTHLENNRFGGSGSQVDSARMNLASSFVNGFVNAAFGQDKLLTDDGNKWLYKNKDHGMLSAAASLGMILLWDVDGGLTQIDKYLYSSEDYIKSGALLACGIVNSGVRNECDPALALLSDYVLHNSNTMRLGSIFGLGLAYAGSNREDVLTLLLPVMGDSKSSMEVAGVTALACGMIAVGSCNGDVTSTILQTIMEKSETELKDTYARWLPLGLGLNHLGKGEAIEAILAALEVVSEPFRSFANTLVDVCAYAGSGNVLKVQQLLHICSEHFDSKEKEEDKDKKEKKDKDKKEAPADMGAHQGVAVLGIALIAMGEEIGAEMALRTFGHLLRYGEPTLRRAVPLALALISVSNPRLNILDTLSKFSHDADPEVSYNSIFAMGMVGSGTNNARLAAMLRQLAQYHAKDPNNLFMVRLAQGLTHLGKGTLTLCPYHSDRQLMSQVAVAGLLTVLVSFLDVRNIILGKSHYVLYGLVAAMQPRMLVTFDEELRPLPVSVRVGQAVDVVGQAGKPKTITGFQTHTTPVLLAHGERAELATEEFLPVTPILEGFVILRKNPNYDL
inactive: [1] 0.005 | [2] 0.012 | [3] -0.025 | [4] -0.064 | Nexturastat A 0.024 | vemurafenib -0.091 | [5] -0.014 | [6] 0.136 | givinostat -0.048 | barasertib -0.057

From the supplement of paper PMC10849652
